# Source: PubChem BioAssay AID686928 (Broad Institute, 2013)
# Measured potencies and affinities stand elsewhere. Activity calls are given as the source filed them. The rule behind the calls is not given here.
# Assay: human cervical cancer cell viability loss – 24 h, plate reader, dry powder, cytotoxicity control, dose response (AID 686928)
# Settings: HeLa cytotoxicity; series mostly up to 80 µM
row,SMILES,outcome
1,CN(C)/C=N/c1nnc(-c2ccc3c(c2)OCCO3)o1,inactive
2,O=c1nc(-c2ccccc2)n(-c2cccc(Cl)c2)c2ccccc12,inactive
3,O=c1ncn(Cc2ccc(Cl)cc2)c2ccccc12,inactive
4,Cn1nc(NC(=O)c2ccco2)c2cccnc21,inactive
5,Cn1ccc(NC(=O)c2ccco2)n1,inactive
6,Cc1ccc2cc3c(NC(=O)c4ccoc4)nn(C)c3nc2c1,inactive
7,O=C(Nc1nnc(-c2ccncc2)o1)C1CCC1,inactive
8,c1ccc(CNc2nnc(-c3ccc4c(c3)OCCO4)o2)cc1,inactive
9,O=C(Cc1ccc(-c2ccccc2)cc1)N[C@@H]1CCOC1 (racemic),inactive
10,O=c1ncn(-c2ccc(Cl)cc2)c2ccccc12,inactive
11,O=c1ncn(-c2cc(Cl)cc(Cl)c2)c2ccccc12,inactive
12,O=C(Cc1ccc(-c2ccccc2)cc1)NC1CNC1,inactive
13,NC(=O)c1ccccc1Nc1cccc(Cl)c1,inactive
14,CCOC(=O)c1ccccc1Nc1cccc(Cl)c1,inactive
15,COc1ccc2cc3c(NC(=O)c4ccco4)nn(C)c3nc2c1,inactive
16,NC(=O)c1ccccc1Nc1ccccc1,inactive
17,O=C(O)c1ccccc1Nc1cccc(Cl)c1,inactive
18,O=c1ncn(-c2ccccc2Cl)c2ccccc12,inactive
19,O=C(Nc1nnc(-c2ccccc2Cl)o1)C1CCCCC1,inactive

row,SMILES,outcome
1,O=C(Nc1nnc(-c2ccc3c(c2)OCCO3)o1)C1CCCCC1,inactive
2,O=C(Nc1nnc(-c2cccnc2)o1)C1CCCCC1,inactive
3,O=c1ncn(-c2ccccc2)c2ccccc12,inactive
4,O=S(=O)(Nc1nnc(-c2ccc3c(c2)OCCO3)o1)c1ccc(Cl)cc1,inactive
5,C(=N\c1nnc(-c2ccc3c(c2)OCCO3)o1)/c1ccccc1,inactive
6,COc1ccc2c(=O)ncn(-c3cccc(Cl)c3)c2c1,inactive
7,O=c1ncn(-c2cccc(Cl)c2)c2cccc(Cl)c12,inactive
8,COc1ccc(S(=O)(=O)Nc2nnc(-c3ccc4c(c3)OCCO4)o2)cc1,inactive
9,COc1ccccc1-c1nnc(NC(=O)C2CCCCC2)o1,inactive
10,O=C(Nc1nnc(-c2cccc(Cl)c2)o1)C1CCCCC1,inactive
11,O=C(Nc1nnc(-c2ccc3c(c2)OCCO3)o1)C1CCCC1,inactive
12,Cc1ccc2cc3c(NC(=O)c4cccs4)nn(C)c3nc2c1,inactive
13,COc1cccc(-n2cnc(=O)c3ccccc32)c1,inactive
14,COc1cccc(-c2nnc(NC(=O)C3CCCCC3)o2)c1,inactive
15,Cc1nc(=O)c2ccccc2n1-c1cccc(Cl)c1,inactive
16,Cc1ccc2cc3c(NC(=O)Cc4ccco4)nn(C)c3nc2c1,inactive
17,O=C(CC1CCCCC1)Nc1nnc(-c2cccnc2)o1,inactive
18,O=c1ncn(-c2cccc(Cl)c2)c2ccccc12,inactive
19,CCn1nnnc1/N=C/c1ccc(N2CCCCC2)cc1,inactive
